# According to ChEMBL document CHEMBL3433997, “St. Jude Leishmania screening dataset” (2016):
# What was measured:
# Type in all cases: functional
# [1] = target: Solute carrier family 2, facilitated glucose transporter member 1 (Homo sapiens) (UniProt P11166); test: ST_JUDE_LEISH: Cytotoxicity at 2uM final concentration against transgenic Leishmania Mexicana promastigotes LmGLUT1 that are glucose transport deficient and complemented with the human glucose transporter GLUT1. Activity is measured by DNA content using SYBR green in vitro
# Solute carrier family 2, facilitated glucose transporter member 1 (Homo sapiens), sequence (P11166 whole entry): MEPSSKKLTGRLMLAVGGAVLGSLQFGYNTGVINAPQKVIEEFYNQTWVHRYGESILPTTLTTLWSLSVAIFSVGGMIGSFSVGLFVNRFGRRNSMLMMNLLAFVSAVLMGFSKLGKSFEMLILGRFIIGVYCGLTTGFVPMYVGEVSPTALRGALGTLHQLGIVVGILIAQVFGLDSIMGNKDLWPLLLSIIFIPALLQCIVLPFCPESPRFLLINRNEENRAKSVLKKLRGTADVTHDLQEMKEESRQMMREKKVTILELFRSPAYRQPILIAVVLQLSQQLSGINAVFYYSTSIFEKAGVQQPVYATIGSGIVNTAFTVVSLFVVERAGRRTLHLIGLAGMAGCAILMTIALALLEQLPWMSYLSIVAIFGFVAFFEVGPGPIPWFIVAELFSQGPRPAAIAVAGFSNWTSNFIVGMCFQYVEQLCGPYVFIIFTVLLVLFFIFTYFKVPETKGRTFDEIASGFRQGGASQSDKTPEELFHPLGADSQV
# [2] = target: Hexose transporter 1 (Plasmodium falciparum) (UniProt O97467); test: ST_JUDE_LEISH: Cytotoxicity at 2uM final concentration against transgenic Leishmania Mexicana promastigotes LmPfHT that are glucose transport deficient and complemented with the Plasmodium falciparum hexose transporter. Activity is measured by DNA content using SYBR green in vitro
# [3] = target: Glucose transporter (Leishmania mexicana) (UniProt O61059); test: ST_JUDE_LEISH: Cytotoxicity at 2uM final concentration against transgenic Leishmania Mexicana promastigotes LmGT2 that are glucose transport deficient and complemented with the L. Mexicana glucose transporter 2. Activity is measured by DNA content using SYBR green in vitro
SMILES,inhibition [1] [%],inhibition [2] [%],inhibition [3] [%]
Cc1nc2ccc(-c3ccc(OC(F)(F)F)cc3)cc2c(O)c1C#N,-2.1,0.11,-1.44
COc1ccc2ncc(Cl)c(NCC3(O)CCC(NCc4ccc5c(n4)NC(=O)CS5)CC3)c2n1 (stereo not drawn),4.63,3.3,1.82
FC(F)(F)c1cnc(Sc2nnc(-c3ccco3)o2)c(Cl)c1,17.1,12.9,11.8
CCCc1cc(OCCCOc2ccccc2)ccc1OCCCON1C(=N)N=C(N)NC1(C)C,20.6,26.8,14
COc1nc(Nc2cccc(C)c2)nc(OC)n1,-0.24,0.66,0.95
O=C(Nc1ccc(N2CCN(Cc3c[nH]c4cc(F)ccc34)CC2)cc1)c1ccccc1-c1ccc(C(F)(F)F)cc1,7.38,4.06,3.31
CN(C)CCCOc1ccc(CCCCc2ccc(Cl)cc2C(=O)c2ccccc2)cc1,13.3,10.2,7.71
Cc1nn(CC(O)Cn2c3ccc(Br)cc3c3cc(Br)ccc32)c(C)c1Br (stereo not drawn),-0.46,-3.23,-0.3
CCn1c(-c2nonc2N)nc2cnc(Oc3cccc(NC(=O)c4ccc(OCCN5CCCCC5)cc4)c3)cc21,17.2,28.1,13.7
ON=C(c1nc2ccccc2[nH]1)c1nc2ccccc2[nH]1,-0.84,-0.51,0.76
O=C(Nc1cccc(-c2ccc(CN3CCNCC3)cc2)c1)c1cccc(Cl)c1,-0.47,-1.87,-2.68
CO/N=C(\C)c1ccc2c(c1)CCN(CCC1CCC(NC(=O)c3cccc(-c4noc(C)n4)c3)CC1)CC2 (stereo not drawn),3.41,-1.53,0.75
COc1ccc(CC(=O)NC(CCCN2CCC3(CC2)OCc2ccccc23)c2ccc(Cl)c(Cl)c2)cc1 (stereo not drawn),1.2,2.18,-0.29
CC(C)c1cc(Oc2c(I)cc(CCCc3ncc[nH]3)cc2I)ccc1O,9.35,9.42,6.8
COc1cccc2c(NN=Cc3ccc(Cl)cc3)ccnc12,2.42,2.54,2.21
CC(C)c1cccc(OCC2CCN(c3ncc(C(=O)Nc4ccccc4)cc3Cl)CC2)c1,2.96,1.07,-2.66
Cc1cc(NC(=O)c2ccc(-c3ccccc3)cc2)no1,4.35,3.79,4.2
CN(C(=O)Cc1ccc(Cl)cc1)C1CCN(CCCCCNC(=O)/C=C/c2ccc(Cl)c(Cl)c2)CC1,2.86,2.1,1.99
CS(=O)(=O)CCNCc1nc(-c2ccc3c(Nc4ccc(Oc5ccccn5)cc4)ccnc3c2)cs1,5.17,4.96,2.64
COc1ccccc1C1CC(c2ccc(Br)cc2)=NN1C(=O)c1ccccc1 (stereo not drawn),2.83,2.02,0.92
CCCNC(=O)C1Cc2c([nH]c3cc(Br)ccc23)C2(CCN(CCc3ccccc3)CC2)N1 (stereo not drawn),2.03,1.9,1.75
O=C(CC1NC(=O)c2ccccc21)Nc1ccc(-c2cccc(-c3nc4cc(C(F)(F)F)ccc4[nH]3)c2)cc1 (stereo not drawn),1.2,2.78,0.79
N#Cc1ccc(-c2nc(CO)c(C(=O)NCCCCN3CCC(c4ccc5c(c4OCC(N)=O)CCCC5)CC3)s2)cc1,1.02,-1.06,1.74
Cc1cnc(C(=O)Nc2ccc(-c3cccc(-c4nc5ccccc5[nH]4)c3)cc2)cn1,2.19,1.94,-0.57

SMILES,inhibition [1] [%],inhibition [2] [%],inhibition [3] [%]
Cc1ccc2c(=NN=CC=Cc3ccccc3)cc(C)[nH]c2c1,1.49,5.52,2.88
N#Cc1ccc(C(=O)NC2CCN(CCCCCNC(=O)/C=C/c3ccc(Cl)c(Cl)c3)CC2)cc1,0.08,1.46,-1.31
O=C(Nc1ccsc1)Nc1cccc(-c2cccc(-c3nc4cc(C(F)(F)F)ccc4[nH]3)c2)c1,-1.45,1.47,1.55
CC(C)OC(=O)c1ccc(NC(=O)N[C@@H](Cc2ccc(O)cc2)C(=O)NC2CCC(CCN3C4CCC3c3ccccc34)CC2)cc1 (stereo partly drawn),3.08,2.7,2.46
O=C(NCCc1ccccc1)N(Cc1cccc(-c2ccc(CNC3CCCC3)cc2)c1)C1CCN(Cc2ccccc2)CC1,13.9,13.2,11.2
O=C(Nc1cccc(-c2ccc(CN3CCC(O)CC3)cc2)c1)c1ccc(Cl)cc1,2.51,3.64,1.52
O=C(Nc1nc2cc(S(=O)(=O)NCCc3cccc(F)c3)ccc2n1CCCn1ccnc1)c1ccc(Cl)cc1,1.22,0.32,4.97
COc1cc(C)c(C(O)CNC(C)CCc2ccccc2)cc1C (stereo not drawn),2.16,2.83,-0.47
O=[N+]([O-])c1cccc(C(Nc2ccccn2)c2ccc3cccnc3c2O)c1 (stereo not drawn),4.63,5.86,4.17
COc1ccc(NC(=O)[C@H](CC(C)C)Nc2cc(C)nc(NCC3CCCCC3)n2)cc1,3.07,2.78,0.83
Cc1ccc(NC(=O)c2ccc3nccnc3c2)cc1OC1CCN(Cc2ccc(F)cc2)CC1,10.6,11.1,10.5
O=C(Nc1cccc(-c2cccc(-c3nc4cc(C(F)(F)F)ccc4[nH]3)c2)c1)c1ccoc1,10.4,10.1,8.15
Cc1cccc2nc(-c3cccc(-c4ccc(NC(=O)Nc5ccc6c(c5)OCO6)cc4)c3)[nH]c12,1.72,0.05,2.58
Cc1cccc(CN2CCN(c3ncc(C(=O)NC4CC4)cc3Cl)CC2)c1,4.67,2.14,2.71
CCOc1cc(C(=O)NC2CC(C)(C)NC(C)(C)C2)ccc1-c1cc2cc(Cl)c(Cl)cc2[nH]1,-1.95,-1.26,-0.02
NC1CCN(c2cnn(Cc3cccc(NC(=O)Nc4ccc(-c5ccccc5)cc4)c3)c(=O)c2Cl)CC1,1.64,1.72,2.25
Cc1cc(N(C)C)nc(Nc2ccc(NC(=O)c3ccccc3F)cc2)n1,1.36,12.2,2.04
COc1ccc(-c2cc(C(=O)N[C@@H](CC3CCCCC3)C(=O)NC3CCCc4ccccc43)ccc2O)cc1 (stereo partly drawn),0.11,-0.02,1.1
COc1cc(OC)nc(C(Sc2ccc(NC(=O)c3cccs3)cc2)c2ccccc2)n1 (stereo not drawn),6.79,4.81,0.29
CCCCn1c(Sc2ccc(C#N)c([N+](=O)[O-])c2)nnc1-c1cccc(Cl)c1,4.8,6.03,5.83
CCCCc1cc(NCc2ccncc2)nc(Nc2ccccc2)n1,13.6,6.01,4.07
Cc1[nH]cnc1-c1cccc(NC(=O)c2cc3ccccc3s2)c1,-1.01,-1.53,-0.35
COc1ccc2nccc([C@@H](O)CN3CCC(NC(=O)C(c4cc5ccccc5o4)N4CCN(Cc5ccccc5)CC4)CC3)c2c1 (stereo partly drawn),3.8,1.35,0.77
COc1cc2nc(N3CC(C)N(C(=O)Cc4ccc(-c5ccccc5)cc4)C(C)C3)nc(N)c2cc1OC (stereo not drawn),6.24,5.22,3.8

SMILES,inhibition [1] [%],inhibition [2] [%],inhibition [3] [%]
NC1=NC(c2ccccc2)N(c2ccc(Cl)c(Cl)c2)C(N)=N1 (stereo not drawn),9.2,7.89,9.84
FC(F)(F)c1ccc(/C=C/c2cncnc2Nc2ccc3[nH]c(Cc4ccccc4)nc3c2)cc1,4.97,6.03,3.94
CN(C)CCOc1ccc(-c2cc(-c3ccc(Cl)c(O)c3)c(-c3ccncc3)o2)cc1,4.55,-0.72,4.9
COc1ccc2nccc([C@@H](O)CN3CCC(NCc4ccc(OC)c(NC(C)=O)c4)CC3)c2c1,0.33,-2.04,-1.41
CCCC(=O)NC(c1ccc(C)cc1)c1ccc2cccnc2c1O (stereo not drawn),3.47,4.55,-1.36
c1csc(-c2ccc3c(c2)CC(NCc2c[nH]c4cnccc24)C3)c1 (stereo not drawn),4.86,5.34,5.84
O=C(Nc1ccc(N2CCN(c3ncccc3C(F)(F)F)CC2)nc1)c1cccs1,2.6,3.03,0.38
CN(C)CCCNCc1cn(S(=O)(=O)c2ccccc2Cl)c2ccccc12,5.36,5.25,7.6
COc1ccc2nccc([C@@H](O)CN3CCC(NCc4nc5c(OCc6ccccc6)cccc5[nH]4)CC3)c2c1,4.97,3.37,4.99
Cc1[nH]c(CNCCCNc2cc(=O)c3ccccc3[nH]2)c(Br)c1Br,0.62,1.85,-0.49
O=C(NC1CCN(c2ccnc3cc(Cl)ccc23)C1)c1ccc(F)cc1F (stereo not drawn),1.51,5.62,2.89
c1cc2[nH]c(CCCc3nc4cc(C5=N[C@H]6CCCC[C@H]6N5)ccc4[nH]3)nc2cc1C1=N[C@@H]2CCCC[C@@H]2N1,0.97,1.75,0.34
c1ccc2cc3c(Nc4ccc(N5CCCCCC5)cc4)ccnc3cc2c1,0.03,0.23,0.24
FC(F)(F)c1cccc(CNC2CCN(CC3CCCCC3)CC2)c1,5.19,4.53,3.27
CO/C(=C\C=C\c1cc2cc(Cl)c(Cl)cc2[nH]1)C(=O)NCCCN1CCN(c2cccc(O)c2)CC1,10.4,11.7,11.8
CN1CCC(Oc2ccc(CN3CC[C@H](NC(=O)c4cc(F)cc(F)c4)C3)c3ccccc23)C1 (stereo partly drawn),7.53,1.81,3.76
COc1ccc2ccccc2c1CNCC1CCN(CC2CCCCC2)CC1,1.54,-0.57,-1.88
CC1CN(CC(O)Cn2c3ccc(Br)cc3c3cc(Br)ccc32)CC(C)O1 (stereo not drawn),2.95,2.45,3.29
O=C(NCCCCN1CCC(c2ccc3c(c2OCCO)CCCC3)CC1)c1sc(-c2ccc(C(F)(F)F)cc2)nc1CO,3.31,2.17,3.21
CC(C)C1c2ccc(O)cc2CC2C(=O)N(C3CCCCC3)C(=O)N21 (stereo not drawn),-1.04,-1,-0.94
O=C(Nc1cccc(C2=NCCCN2)c1)Nc1cccc(C2=NCCCN2)c1,2.31,1.94,0.46
O=C(Nc1ccc(F)c(F)c1)c1ccc(CN2CCCN(Cc3cccc(F)c3)CC2)cc1,0.07,-0.34,1.29
Cc1cc(CN2CCC(Nc3ncc(-c4ccsc4)c4nc(C(F)(F)F)ccc34)CC2)no1,5.49,6.03,5.5
